Experimental data taken from ChEMBL document CHEMBL2218924, “A broad activity screen in support of a chemogenomic map for kinase signalling research and drug discovery” (Biochem J, 2013).

Legend:
[1] = molecular target: T1, Casein kinase II (Homo sapiens) (UniProt P67870+P68400+P19784); settings: at 1 µM
[2] = molecular target: T1, Casein kinase II (Homo sapiens); settings: at 10 µM
[3] = molecular target: Casein kinase II subunit alpha' (Homo sapiens) (UniProt P19784); settings: at 1 µM
[4] = molecular target: Casein kinase II subunit alpha' (Homo sapiens) (UniProt P19784); settings: at 10 µM
[5] = molecular target: Dual specificity protein kinase CLK2 (Homo sapiens) (UniProt P49760); settings: at 1 µM
[6] = molecular target: Dual specificity protein kinase CLK2 (Homo sapiens) (UniProt P49760); settings: at 10 µM
[7] = molecular target: Dual specificity protein kinase CLK3 (Homo sapiens) (UniProt P49761); settings: at 1 µM
[8] = molecular target: Dual specificity protein kinase CLK3 (Homo sapiens) (UniProt P49761); settings: at 10 µM
[9] = molecular target: Tyrosine-protein kinase CSK (Homo sapiens) (UniProt P41240); settings: at 1 µM
[10] = molecular target: Tyrosine-protein kinase CSK (Homo sapiens) (UniProt P41240); settings: at 10 µM

Dual specificity protein kinase CLK2 (Homo sapiens), sequence (P49760 whole entry, looked up): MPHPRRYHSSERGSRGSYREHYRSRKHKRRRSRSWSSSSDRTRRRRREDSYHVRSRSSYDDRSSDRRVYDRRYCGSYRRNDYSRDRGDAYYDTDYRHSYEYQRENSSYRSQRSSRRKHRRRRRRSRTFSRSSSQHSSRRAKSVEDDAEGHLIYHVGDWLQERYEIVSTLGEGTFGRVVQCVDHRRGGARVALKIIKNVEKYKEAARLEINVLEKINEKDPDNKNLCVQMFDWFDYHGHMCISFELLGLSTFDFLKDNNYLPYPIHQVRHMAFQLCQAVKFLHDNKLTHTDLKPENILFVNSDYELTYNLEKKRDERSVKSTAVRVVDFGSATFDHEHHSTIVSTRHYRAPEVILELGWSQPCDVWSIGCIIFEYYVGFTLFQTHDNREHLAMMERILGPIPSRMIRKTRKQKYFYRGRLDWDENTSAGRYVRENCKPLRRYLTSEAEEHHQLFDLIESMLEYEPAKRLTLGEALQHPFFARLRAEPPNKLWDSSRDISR
Dual specificity protein kinase CLK3 (Homo sapiens), sequence (P49761 whole entry, looked up): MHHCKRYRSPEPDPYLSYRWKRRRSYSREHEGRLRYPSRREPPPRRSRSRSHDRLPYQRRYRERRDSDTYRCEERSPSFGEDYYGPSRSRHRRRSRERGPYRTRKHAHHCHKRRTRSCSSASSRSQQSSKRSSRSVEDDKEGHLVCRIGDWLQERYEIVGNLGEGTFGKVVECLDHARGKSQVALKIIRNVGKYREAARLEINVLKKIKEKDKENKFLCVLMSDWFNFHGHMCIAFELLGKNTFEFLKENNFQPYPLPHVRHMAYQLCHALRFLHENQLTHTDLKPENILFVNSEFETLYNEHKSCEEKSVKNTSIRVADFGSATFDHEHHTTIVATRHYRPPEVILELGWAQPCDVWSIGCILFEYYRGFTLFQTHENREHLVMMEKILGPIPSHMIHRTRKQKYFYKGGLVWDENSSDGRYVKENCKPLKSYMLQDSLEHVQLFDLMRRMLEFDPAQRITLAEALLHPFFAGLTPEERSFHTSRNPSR
T1 sequence (P19784 whole entry, looked up): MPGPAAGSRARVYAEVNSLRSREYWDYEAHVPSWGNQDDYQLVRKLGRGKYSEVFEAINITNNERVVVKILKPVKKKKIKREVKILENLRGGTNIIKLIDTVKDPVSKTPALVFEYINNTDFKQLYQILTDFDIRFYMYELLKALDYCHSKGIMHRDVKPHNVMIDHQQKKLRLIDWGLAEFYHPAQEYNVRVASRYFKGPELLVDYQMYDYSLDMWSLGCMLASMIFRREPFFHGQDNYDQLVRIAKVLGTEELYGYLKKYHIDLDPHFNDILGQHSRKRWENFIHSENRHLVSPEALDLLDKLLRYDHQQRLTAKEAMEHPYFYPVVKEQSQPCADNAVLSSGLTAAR
T1 sequence (P67870 whole entry, looked up): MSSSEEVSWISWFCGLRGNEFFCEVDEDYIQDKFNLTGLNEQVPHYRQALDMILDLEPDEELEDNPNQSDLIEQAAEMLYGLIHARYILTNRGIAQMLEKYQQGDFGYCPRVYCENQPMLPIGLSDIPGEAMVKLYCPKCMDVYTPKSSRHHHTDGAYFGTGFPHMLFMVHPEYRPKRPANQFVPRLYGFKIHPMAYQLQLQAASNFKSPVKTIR
T1 sequence (P68400 whole entry, looked up): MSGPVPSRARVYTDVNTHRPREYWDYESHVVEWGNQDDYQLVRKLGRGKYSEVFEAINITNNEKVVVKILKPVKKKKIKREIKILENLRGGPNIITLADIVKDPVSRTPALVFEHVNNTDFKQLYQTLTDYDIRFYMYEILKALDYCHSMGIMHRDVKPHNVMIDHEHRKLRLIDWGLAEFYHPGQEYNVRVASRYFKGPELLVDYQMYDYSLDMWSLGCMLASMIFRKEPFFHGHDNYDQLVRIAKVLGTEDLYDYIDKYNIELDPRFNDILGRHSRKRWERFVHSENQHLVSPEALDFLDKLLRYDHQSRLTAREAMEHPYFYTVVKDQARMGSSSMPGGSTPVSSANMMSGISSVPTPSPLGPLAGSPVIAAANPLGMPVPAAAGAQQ
Casein kinase II subunit alpha' (Homo sapiens), sequence (P19784 whole entry, looked up): as the sequence (P19784 whole entry, looked up) above
Tyrosine-protein kinase CSK (Homo sapiens), sequence (P41240 2-450 limits assumed): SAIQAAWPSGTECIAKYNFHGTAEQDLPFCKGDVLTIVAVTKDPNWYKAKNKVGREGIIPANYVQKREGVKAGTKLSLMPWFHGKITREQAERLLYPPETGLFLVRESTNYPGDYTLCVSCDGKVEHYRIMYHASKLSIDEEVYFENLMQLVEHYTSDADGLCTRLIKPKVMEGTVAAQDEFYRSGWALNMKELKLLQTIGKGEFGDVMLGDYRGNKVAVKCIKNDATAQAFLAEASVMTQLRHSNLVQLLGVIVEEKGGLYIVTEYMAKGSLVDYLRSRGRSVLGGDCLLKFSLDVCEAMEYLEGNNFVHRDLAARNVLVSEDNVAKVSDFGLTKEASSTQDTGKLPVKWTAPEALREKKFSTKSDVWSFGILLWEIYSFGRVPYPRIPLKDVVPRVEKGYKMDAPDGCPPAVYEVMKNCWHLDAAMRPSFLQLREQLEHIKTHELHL

## O=c1c2ccccc2[nH]c(=S)n1CCN1CCC(=C(c2ccc(F)cc2)c2ccc(F)cc2)CC1
[1]
  residual activity: 89%
[2]
  residual activity: 116%
[3]
  residual activity: 125%
[4]
  residual activity: 93%
[5]
  residual activity: 115%
[6]
  residual activity: 94%
[7]
  residual activity: 90%
[8]
  residual activity: 64%
[9]
  residual activity: 120%
[10]
  residual activity: 98%

## CCOc1cc2ncnc(Nc3cccc(Br)c3)c2cc1OCC
[1]
  residual activity: 89%
[2]
  residual activity: 104%
[3]
  residual activity: 113%
[4]
  residual activity: 95%
[5]
  residual activity: 102%
[6]
  residual activity: 68%
[7]
  residual activity: 92%
[8]
  residual activity: 59%
[9]
  residual activity: 95%
[10]
  residual activity: 66%

## O=c1cc(-c2cccc3c2Sc2ccccc2S3)oc(N2CCOCC2)c1
[1]
  residual activity: 106%
[2]
  residual activity: 109%
[3]
  residual activity: 107%
[4]
  residual activity: 104%
[5]
  residual activity: 104%
[6]
  residual activity: 92%
[7]
  residual activity: 100%
[8]
  residual activity: 87%
[9]
  residual activity: 103%
[10]
  residual activity: 99%

## O=C1c2ccccc2-[n+]2ccc3c([nH]c4ccccc43)c21
[1]
  residual activity: 87%
[2]
  residual activity: 71%
[3]
  residual activity: 104%
[4]
  residual activity: 85%
[5]
  residual activity: 114%
[6]
  residual activity: 103%
[7]
  residual activity: 79%
[8]
  residual activity: 72%
[9]
  residual activity: 86%
[10]
  residual activity: 88%

## COc1ccc(C(=O)Nc2sc3c(c2C(N)=O)CCCC3)cc1OC
[1]
  residual activity: 95%
[2]
  residual activity: 115%
[3]
  residual activity: 126%
[4]
  residual activity: 91%
[5]
  residual activity: 90%
[6]
  residual activity: 82%
[7]
  residual activity: 50%
[8]
  residual activity: 52%
[9]
  residual activity: 101%
[10]
  residual activity: 99%

## O=C(O)c1ccc2c3c1cccc3c(=O)n1c3ccccc3nc21
[1]
  residual activity: 22%
[2]
  residual activity: -4%
[3]
  residual activity: 18%
[4]
  residual activity: 4%
[5]
  residual activity: 77%
[6]
  residual activity: 27%
[7]
  residual activity: 77%
[8]
  residual activity: 32%
[9]
  residual activity: 102%
[10]
  residual activity: 88%

## O=C1Nc2cc(Br)ccc2/C1=C1/Nc2ccccc2/C1=N\O
[1]
  residual activity: 94%
[2]
  residual activity: 86%
[3]
  residual activity: 94%
[4]
  residual activity: 57%
[5]
  residual activity: 92%
[6]
  residual activity: 74%
[7]
  residual activity: 79%
[8]
  residual activity: 54%
[9]
  residual activity: 94%
[10]
  residual activity: 89%

## Nc1n[nH]c2nnc(-c3c(-c4ccccc4)nn4ccccc34)cc12
[1]
  residual activity: 98%
[2]
  residual activity: 85%
[3]
  residual activity: 101%
[4]
  residual activity: 92%
[5]
  residual activity: 98%
[6]
  residual activity: 84%
[7]
  residual activity: 84%
[8]
  residual activity: 90%
[9]
  residual activity: 107%
[10]
  residual activity: 103%

## CC(C)n1cnc2/c(=N/c3cccc(Cl)c3)nc(NCCO)[nH]c21
[1]
  residual activity: 89%
[2]
  residual activity: 86%
[3]
  residual activity: 108%
[4]
  residual activity: 103%
[5]
  residual activity: 19%
[6]
  residual activity: 6%
[7]
  residual activity: 55%
[8]
  residual activity: 12%
[9]
  residual activity: 101%
[10]
  residual activity: 88%

## O=C1NC(=O)/C(=C/c2ccc3c(c2)OC(F)(F)O3)S1
[1]
  residual activity: 32%
[2]
  residual activity: 2%
[3]
  residual activity: 52%
[4]
  residual activity: 0%
[5]
  residual activity: 116%
[6]
  residual activity: 75%
[7]
  residual activity: 91%
[8]
  residual activity: 94%
[9]
  residual activity: 121%
[10]
  residual activity: 117%

## Oc1ccc(-c2nc(-c3ccc(F)cc3)c(-c3ccncc3)[nH]2)cc1
[1]
  residual activity: 107%
[2]
  residual activity: 107%
[3]
  residual activity: 122%
[4]
  residual activity: 97%
[5]
  residual activity: 123%
[6]
  residual activity: 104%
[7]
  residual activity: 94%
[8]
  residual activity: 90%
[9]
  residual activity: 126%
[10]
  residual activity: 104%

## Cc1cc(Nc2nc(-c3ccccc3)nc3ccccc23)n[nH]1
[1]
  residual activity: 43%
[2]
  residual activity: -2%
[3]
  residual activity: 21%
[4]
  residual activity: -2%
[5]
  residual activity: 10%
[6]
  residual activity: 8%
[7]
  residual activity: 53%
[8]
  residual activity: 15%
[9]
  residual activity: 102%

## CC(=O)O/N=C1\C(=C2\C(=O)Nc3cc(Br)ccc32)Nc2ccccc21
[1]
  residual activity: 96%
[2]
  residual activity: 90%
[3]
  residual activity: 102%
[4]
  residual activity: 89%
[5]
  residual activity: 102%
[6]
  residual activity: 65%
[7]
  residual activity: 82%
[8]
  residual activity: 76%
[9]
  residual activity: 104%
[10]
  residual activity: 86%

## Oc1n[nH]c2nnc(-c3c(-c4ccccc4)nn4ccccc34)cc12
[1]
  residual activity: 92%
[2]
  residual activity: 82%
[3]
  residual activity: 110%
[4]
  residual activity: 91%
[5]
  residual activity: 114%
[6]
  residual activity: 118%
[7]
  residual activity: 85%
[8]
  residual activity: 96%
[9]
  residual activity: 93%
[10]
  residual activity: 84%

## c1ccc(-c2n[nH]c3c2oc2ccccc23)cc1
[1]
  residual activity: 86%
[3]
  residual activity: 119%
[4]
  residual activity: 94%
[5]
  residual activity: 91%
[6]
  residual activity: 80%
[7]
  residual activity: 86%
[8]
  residual activity: 14%

## CO[C@@H]1[C@H](N(C)C(=O)c2ccccc2)C[C@H]2O[C@]1(C)n1c3ccccc3c3c4c(c5c6ccccc6n2c5c31)C(=O)NC4
[1]
  residual activity: 73%
[2]
  residual activity: 97%
[3]
  residual activity: 117%
[4]
  residual activity: 102%
[5]
  residual activity: 17%
[6]
  residual activity: 9%
[8]
  residual activity: 4%
[9]
  residual activity: 82%
[10]
  residual activity: 78%

## CN(C)c1ccc(/C=C2\C(=O)Nc3ccccc32)cc1
[1]
  residual activity: 87%
[2]
  residual activity: 108%
[3]
  residual activity: 115%
[4]
  residual activity: 96%
[5]
  residual activity: 86%
[6]
  residual activity: 48%
[7]
  residual activity: 77%
[8]
  residual activity: 13%
[9]
  residual activity: 116%
[10]
  residual activity: 119%

## CO[C@H]1C[C@@H]2CC[C@@H](C)[C@@](O)(O2)C(=O)C(=O)N2CCCC[C@H]2C(=O)O[C@H]([C@H](C)C[C@@H]2CC[C@@H](O)[C@H](OC)C2)CC(=O)[C@H](C)/C=C(\C)[C@@H](O)[C@@H](OC)C(=O)[C@H](C)C[C@H](C)/C=C/C=C/C=C/1C
[1]
  residual activity: 99%
[2]
  residual activity: 98%
[4]
  residual activity: 105%
[5]
  residual activity: 118%
[6]
  residual activity: 137%
[7]
  residual activity: 80%
[8]
  residual activity: 95%
[9]
  residual activity: 112%
[10]
  residual activity: 95%

## COc1cc2ncnc(Nc3ccc(NC(=O)c4ccccc4)cc3)c2cc1OC
[1]
  residual activity: 98%
[2]
  residual activity: 111%
[3]
  residual activity: 110%
[4]
  residual activity: 107%
[5]
  residual activity: 107%
[6]
  residual activity: 82%
[7]
  residual activity: 83%
[8]
  residual activity: 39%
[10]
  residual activity: 92%

## Cc1cccc(-c2[nH]c(C(C)(C)C)nc2-c2ccc3c(c2)OCO3)n1
[2]
  residual activity: 132%
[7]
  residual activity: 90%
[8]
  residual activity: 145%

## CCC(=O)Nc1ccc2ncnc(Nc3cccc(Br)c3)c2c1
[1]
  residual activity: 107%
[2]
  residual activity: 101%
[3]
  residual activity: 125%
[4]
  residual activity: 90%
[5]
  residual activity: 125%
[6]
  residual activity: 105%
[7]
  residual activity: 76%
[8]
  residual activity: 142%
[9]
  residual activity: 104%
[10]
  residual activity: 93%
